Measurements from PubChem BioAssay AID1558 (National Center for Advancing Translational Sciences (NCATS), 2009).
Inconclusive results are not listed. The source made the active and inactive calls. The call rests on the fitted dose curve; in most records, active means well fitted inhibition curve with a large enough effect; inconclusive means small, poorly fitted or top-dose-only effect; inactive means flat fitted curve, though single readings scatter.

Target: Microtubule-associated protein tau (Homo sapiens) (UniProt P10636)
Sequence (P10636 561-689 P618L limits assumed): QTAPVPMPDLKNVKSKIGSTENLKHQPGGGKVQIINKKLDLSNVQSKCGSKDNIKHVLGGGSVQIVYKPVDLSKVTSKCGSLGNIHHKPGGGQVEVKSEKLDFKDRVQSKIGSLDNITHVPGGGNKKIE
Assay: Confirmation Concentration-Response Assay for Inhibitors of Tau Fibril Formation, Thioflavin T Binding
Conditions: recombinant tau K18 P301L (four-repeat tau fragment) heparin fibrillization, ThT fluorescence
Excerpt: NIH Molecular Libraries Probe Production Network [MLPCN] NIH Chemical Genomics Center [NCGC] MLPCN Grant: X01 MH083262-01 Assay Provider: Carlo Ballatore, University of Pennsylvania NCGC Assay Overview: The microtubule-associated protein tau is an abundant protein in the axons of neurons that stabilizes microtubules. With its ability to modulate microtubule dynamics, tau contributes directly or indirectly, to key structural and regulatory cellular functions. Particularly important is the influence tau exerts on axonal transport, which allows signaling molecules, trophic factors and other essential cellular constituents to travel along the axons. Under pathological conditions, tau becomes sequestered into insoluble aggregates called neurofibrillary tangles. […] This assay monitors tau fibrillization by Thioflavin T (ThT) fluorescence. […]
For screening, 2 uL/well human K18 P301L (15 uM unlabeled and 0.24 uM Alexa 594-labeled tau, final concentrations) in reagent buffer (100 mM sodium acetate pH 7) was dispensed into black solid 1536-well plates (Grenier) using a solenoid-based dispenser. […] After a 1 hr ambient incubation, the plates were read by an Envision (Perkin Elmer) to monitor ThT fluorescence (450/8 nm excitation and 510/23 nm emission). […]

## CC(N)[C@H](O)c1ccc(O)c(O)c1 (stereo partly specified)
  Potency: 7.94 µM (active)
